Assay results as given in ChEMBL document CHEMBL4513216, “Probing the Open Global Health Chemical Diversity Library for Multistage-Active Starting Points for Next-Generation Antimalarials” (ACS Infect Dis, 2020).
The whole screen tested about 69,000 compounds, of which about 8,600 (12%) showed an effect of 50% or more. Only a selection was taken, and strong results are over-represented in it overall.

These molecules were tested on Plasmodium berghei (assay: Screen against P. berghei liver stage (PbLuc), transformed with Luciferase, at 10uM). Conditions: tested at 10 uM.
Format: functional, HepG2

SMILES | INHIBITION [%]
CC1CN(C)CCN1CC(=O)NCCOc1ccc(Cl)cc1 (stereo not given) | 35.95
O=S(=O)(Cc1ccccc1)NCCc1nnc2n1CCC2 | 31.9
Fc1ccc(Cn2ncc3c2CN(c2noc(C4CC4)n2)C3)cc1 | 33.3
Cc1cnn(CC(C)NCC(=O)Nc2ccc(Cl)cn2)c1 (stereo not given) | -100
CCC(c1ccc(F)cc1F)N1CCN(CCO)CC1 (stereo not given) | 48.1
CN(C)c1nccc(N2CCO[C@H]3CN(Cc4nccn4C)C[C@H]32)n1 | 80.2
COc1cc(CNCC(O)c2ccc(C)cc2)cc2c1OCO2 (stereo not given) | -5.25
COc1cnc(N2C[C@@H](CN3CCOCC3)[C@@H](CO)C2)nc1 | -35
CC(C#N)CN(C)Cc1nc2c(cnn2C)c(=O)[nH]1 (stereo not given) | 5.72
O=C(c1cnc2c(cnn2C2CCCC2)c1)N1CCCSCC1 | 36.1
CCc1nnc(NCc2cccc(OC)c2OC)o1 | 50.2
CCOc1c(F)cccc1C(=O)N(c1cccnc1)C(C)C | 55.1
COc1ccc(C[C@H]2CN(C(=O)c3ccn(C)n3)CC[C@H]2OC)cc1 | -7.28
CCC(C)C(=O)Nc1ccc2oc(=O)n(CCN(C)C)c2c1 (stereo not given) | 56
N#Cc1cccc(S(=O)(=O)N2CCCCC2CCN2CCCC2=O)c1 (stereo not given) | 20.1
Cc1csc(N2CCC(CCN3CCCC3=O)CC2)n1 | -40.5
CN1CCOC(CNCc2coc(-c3ccc(Cl)cc3)n2)C1 (stereo not given) | 33.7
COc1cccc(C2CC(=O)Nc3nc(N4CCCCC4)sc32)c1OC (stereo not given) | 19.3
CCOC(=O)c1ccc(N2CCN(Cc3c(C)nn(C)c3Cl)CC2)nc1 | 74.9
Cc1nn(C)c2nc(NCCN3CCCC(C(N)=O)C3)sc12 (stereo not given) | 20
O=C1CCNc2ncc(-c3cccc(Cl)c3)cc2CN1C1CC1 | 2.55
CC(C)N1CC[C@@H]2[C@H](COCC3CC3)CN(C)C(=O)[C@@H]2CC1 | 10.5
CCOC(=O)C1CC2(CCCC2)N2CCC(=O)N12 (stereo not given) | 0.284
CS(=O)(=O)CC(=O)NCC1OCCc2cn(CC3CC3)nc21 (stereo not given) | 54.7
N[C@@H]1c2ccccc2C2(CCN(c3cnc4ccccc4n3)CC2)[C@H]1O | 44.9

SMILES | INHIBITION [%]
O=C(O)[C@@H]1CN(C(=O)Cc2ccccc2Cl)C[C@H]1C1CC1 | 79.2
CC(C)N1CCC(Nc2ccn(CCC#N)n2)C1=O (stereo not given) | 63.3
COCCN1CCCC(c2nccnc2-c2cccc(Cl)c2)C1 (stereo not given) | 12.75
CC(=O)Nc1nc(C(=O)N2CCCC(n3nc(C)cc3C)C2)cs1 (stereo not given) | 57.8
CC(C)CN1CCC(c2nc3ccc(NC(C)C)cn3n2)CC1 | 30.3
COCCN1CCCc2sc(C(=O)Nc3ccc(C)nc3)nc21 | 16.9
O=C(CN1CCCC1)N1CCCC1c1nc(O)cc(-c2ccccn2)n1 (stereo not given) | -1.85
COCCCC1(CO)CCCN(Cc2ccc(F)c(OC)c2)C1 (stereo not given) | -58.9
O=C(CCc1ccc2c(c1)OCO2)N1CCCCC1Cn1cccn1 (stereo not given) | -0.219
Cc1ccsc1CN1CCC2(CC1)CC(OCc1cccnc1)CO2 (stereo not given) | 26
CC(C)(C)c1nc(CN2CCCC2c2nnc3ccccn23)no1 (stereo not given) | 57.2
Cc1ccc(OCCC(=O)NC(C)c2ccncc2)cc1 (stereo not given) | 41.6
Cc1nc(O)cc(C2CCN(Cc3ccc(F)c(F)c3)C2)n1 (stereo not given) | 30.8
CC(C)Nc1cccc(CNC(=O)N2CCCC2)c1 | 24.2
CCN(CC)C(CNS(=O)(=O)c1ccc(C(N)=O)cc1)c1ccco1 (stereo not given) | 54.3
Cc1ccc(CN2CCC3(CC2)CC3CN(C)Cc2cccnc2)o1 (stereo not given) | -24.9
CC(NC(=O)c1ccc(C#N)cn1)C1(N2CCOCC2)CCCC1 (stereo not given) | 37.1
O=C(NC[C@H]1C[C@@H]2CN(C(=O)c3ccno3)C[C@@H]2O1)C1CCC1 | 70.4
Cc1nc(C2CCN(Cc3ncc[nH]3)CC2)no1 | 20.8
O=C(c1ccncc1)N1CCc2ncnc(C3CC3)c2CC1 | 27.6
CC(NC1CCN(CCS(C)(=O)=O)CC1)c1cnn(C(C)C)c1 (stereo not given) | -5.22
O=C1N(CC2CCCC2)CCC12CCN(c1ncc(F)cn1)CC2 | 8.74
OCC1(O)CCCN(Cc2ccccc2OCCc2ccccc2)CC1 (stereo not given) | 52.6
c1ccc(COC[C@H]2CC[C@H]3[C@H](CCN3Cc3cccs3)O2)nc1 | 49.7
COc1ccccc1OCCC(=O)NC1CCc2nc(C)cn2C1 (stereo not given) | 34.6

SMILES | INHIBITION [%]
O=C(Nc1ccc(Cl)cn1)C1CCCN(CCc2ccncc2)C1 (stereo not given) | 74.4
COCCc1ncc(CNC2(c3ccc(Cl)cc3Cl)CC2)cn1 | 34
CN(CC(=O)N1CCc2[nH]c3ccc(F)cc3c2C1)CC1OCCO1 | 22.9
Cc1ccnn1CCNC(=O)C1CCN(S(=O)(=O)c2ccc(F)cc2)C1 (stereo not given) | 41.2
Cc1ccccc1C1(C(=O)NCCN2CCOCC2)CCOCC1 | -33.5
Fc1ccccc1CC1CCN(Cc2cscn2)CC1 | 82.4
Cc1cc(CN2C[C@@H]3COC[C@H](C(=O)N4CCCCO4)[C@@H]3C2)no1 | 21.8
Cc1ncsc1CN1CC[C@H](O)[C@@H](n2cnc3c(N)ncnc32)CC1 | 50.1
Cc1cccc(S(=O)(=O)N2C[C@@H]3C[C@H](C(=O)NCC(C)C)[C@H](C2)O3)c1 | 45.2
COCCN1CCN(Cc2c(C3CCNCC3)[nH]c3ncccc23)CC1 | -12.9
CC(C)N1CCO[C@H]2CN(C(=O)c3ccoc3)C[C@H]21 | 38.7
CN(C)C(=O)c1cccn1-c1ccc2c(c1)OCCO2 | 9.16
CCc1nc(CN(C)C2CCN(CC(F)(F)F)C2)no1 (stereo not given) | 4.71
Cn1cc(CN2C[C@@H]3COC[C@]3(CNC(=O)c3ccsc3)C2)cn1 | 34.7
CCc1cc(N(C)Cc2[nH]nc3c2CCC3)nc(N2CCOCC2)n1 | 51.1
O=C(C1CCC1)N1CCc2onc(Cn3cccn3)c2C1 | 24.5
COc1ccccc1C(C)N1CCN(S(C)(=O)=O)CC1 (stereo not given) | 51.1
CS(=O)(=O)N1C[C@@H](F)[C@@H](OCc2nc3ccccc3o2)C1 | 41.1
Cc1cc(CNC2(CO)CCOCC2)ccc1Br | 18.6
Cc1ncc2c(n1)C1(CCN(C(=O)C(C)C)CC1)OCC2 | 3.89
CS(=O)(=O)NCc1cc2n(n1)CCCN(Cc1nc3ccccc3[nH]1)C2 | 20.1
COCCN1C(=O)C[C@H]2[C@H]1CCN2Cc1ccc(OC)cc1 | 16.5
CN1C(=O)COc2ccc(C(=O)Cn3cnc4ccccc4c3=O)cc21 | -35.1
Cc1ccc(N2CCC(c3cc(Cc4ccccc4)n[nH]3)CC2)nn1 | 20.9
CCC1c2cccn2CCN1C(=O)c1cc(OC)nc(OC)n1 (stereo not given) | 19.7
